According to PubChem BioAssay AID493170 (National Center for Advancing Translational Sciences (NCATS), 2011):
Inconclusive results are not listed. Entries that show only a call come without a potency. Calls of active or inactive are those of the source. Calls follow the shape of the dose curve; as a rule, active = well fitted inhibition curve with a large enough effect; inconclusive = small, poorly fitted or top-dose-only effect, or effect the other way; inactive = flat fitted curve, though single readings scatter.

Target: Ubiquitin carboxyl-terminal hydrolase 2 (Homo sapiens) (UniProt O75604)
Sequence (O75604 whole entry, looked up): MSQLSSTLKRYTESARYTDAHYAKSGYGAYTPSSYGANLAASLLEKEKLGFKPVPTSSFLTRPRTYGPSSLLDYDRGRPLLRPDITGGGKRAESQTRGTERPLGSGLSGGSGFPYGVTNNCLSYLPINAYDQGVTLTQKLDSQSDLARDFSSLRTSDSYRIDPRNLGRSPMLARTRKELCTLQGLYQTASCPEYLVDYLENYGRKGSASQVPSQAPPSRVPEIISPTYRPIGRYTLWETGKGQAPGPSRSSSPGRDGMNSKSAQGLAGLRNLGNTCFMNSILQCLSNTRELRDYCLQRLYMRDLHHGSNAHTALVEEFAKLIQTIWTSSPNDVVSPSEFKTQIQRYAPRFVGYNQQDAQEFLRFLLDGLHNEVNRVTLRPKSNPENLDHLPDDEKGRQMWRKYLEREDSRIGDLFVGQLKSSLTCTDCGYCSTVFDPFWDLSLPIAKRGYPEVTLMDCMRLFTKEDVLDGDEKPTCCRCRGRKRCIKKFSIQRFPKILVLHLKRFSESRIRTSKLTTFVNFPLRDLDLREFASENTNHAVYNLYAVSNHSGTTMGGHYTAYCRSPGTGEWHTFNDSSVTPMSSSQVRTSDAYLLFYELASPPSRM
Assay: Ub-rhodamine 110 based assay for inhibitors Ubiquitin-specific Protease USP2a; also: nearly all actives have a fitted effect of over 50% in size
Settings: USP2a Ub-rhodamine110 cleavage, fluorescence; series mostly up to 38.3 µM
In short: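 5 nM USP2a preincubated with compounds for 30 min at RT in 20 mM Tris-HCl pH 8.0, 2 mM CaCl2, 2 mM beta-mercaptoethanol, 0.05% CHAPS. Cleavage of 150 nM Ub-rhodamine 110 read kinetically (Ex 485/Em 531) for 7 min.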
Potency is read from the fitted curve at half-maximal effect.

Row | Compound | Potency
1 | C(=N\N(c1ccccc1)c1ccccc1)/c1ccccn1 | inactive
2 | COc1ccc(CCN2C(=O)/C(=C\c3ccco3)SC2=S)cc1OC | inactive
3 | CSCCC(NC(=O)c1cc(C(C)(C)C)oc1C)C(=O)O (stereo not drawn) | inactive
4 | CSc1cccc(NC(=O)c2ccccc2N(C)S(C)(=O)=O)c1 | inactive
5 | CC(=O)c1c(N2CCCC2)[nH]c(-c2ccccc2)nc1=S | inactive
6 | O=C(Nc1nnc(SCC(=O)N2CCCC2)s1)C1CC(=O)N(c2ccc(F)cc2)C1 (stereo not drawn) | 11.2 µM (active)
7 | COCc1cc(C)nc(SCC[N+](C)(C)CC(=O)Nc2cccc(C(F)(F)F)c2)c1C#N | inactive
8 | COc1ccc(/C=C2\SC(=S)N(NS(=O)(=O)c3ccc(C)cc3)C2=O)c(OC)c1 | 10 µM (active)
